High-throughput results deposited in PubChem BioAssay by several laboratories.
Hits are enriched below; roughly 1.1% of the tested compounds scored in any of these assays.
DUSP3 inh: VHR1 phosphatase inhibitors, primary screen, biochemical, absorbance, uHTS. Dual specificity protein phosphatase 3 (Homo sapiens), P51452. recombinant VHR phosphatase, pNPP absorbance. inhibition, % at 13.3 µM. 290,000 compounds, 0.52% hits; in the data active means inhibition above about 50%
Target sequence (P51452 whole entry, looked up): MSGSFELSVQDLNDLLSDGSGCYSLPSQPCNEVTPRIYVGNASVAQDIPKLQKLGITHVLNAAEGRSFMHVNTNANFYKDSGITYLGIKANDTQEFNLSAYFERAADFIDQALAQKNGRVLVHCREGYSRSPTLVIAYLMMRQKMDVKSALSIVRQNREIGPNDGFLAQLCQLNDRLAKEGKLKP
BJeLR viability: MLPCN primary cell-based screen for lethality selective to Ras in HRASV12 cells; 300,000 compounds, 0.17% hits; BJeLR (HRASV12) viability, CellTiter-Glo ATP luminescence, 48 h; inhibition, % (concentration not given with the values); in the data active means inhibition above about 50%
3CLpro inhibitor: SARS-CoV 3CLpro protease inhibitors, primary screen, biochemical, quenched FRET. AID 1706, 2009. inhibition, % at 6 µM. 290,000 compounds, 0.14% hits. recombinant SARS-CoV 3CLpro, quenched FRET peptide cleavage. Replicase polyprotein 1ab (Severe acute respiratory syndrome coronavirus), P0C6X7; in the data active means inhibition above about 12%
PrPC TRFRET: inhibitors of human cell surface prion protein PrPC, primary screen, cell-based, TR-FRET; 370,000 compounds, 0.43% hits; AID 720596, 2013; Major prion protein (Homo sapiens), P04156; inhibition, % at 13.8 µM; TR-FRET read-out; in the data active means inhibition above about 24%; further: 0% = median of the test wells and 100% = reference compound wells
Starred values were filed as active, the others as inactive; x = no result shown.

SMILES	DUSP3 inh	BJeLR viability	3CLpro inhibitor	PrPC TRFRET
O=C(Cc1ccc([N+](=O)[O-])cc1)N/N=C/c1ccc([N+](=O)[O-])o1	9.6	55.4*	-0.3	-37.1
Cc1ccc(C[n+]2c(-c3ccc(C)cc3)cc(-c3ccc(C)cc3)cc2-c2ccc(C)cc2)cc1	x	60.4*	x	x
CCOc1cc(/C=C(\C#N)C(=O)Nc2cccc(C(=O)O)c2)ccc1OCc1ccc(Br)cc1	52.9*	-7.5	5.2	2.5
Cn1c(=O)c2c(n(C)c1=O)n(C)c(=O)n2C	x	x	x	4.9
Cc1onc(-c2ccccc2)c1C(=O)OCC(=O)c1ccc[nH]1	x	x	x	-6.7
COc1cc2c(c(OC)c1OC)-c1ccc(O)c(=O)cc1C(NC(C)=O)CC2 (stereo unspecified)	2.1	56.9*	-1.2	-11.6
Nc1ncnc2c1ncn2[C@@H]1O[C@H](C(=O)NCC2CCN(Cc3ccccc3)CC2)[C@@H](O)[C@H]1O	x	x	x	2.8
Cc1ccc(NCc2nnc(SCC(N)=O)n2CC2CCCO2)c(C)c1 (stereo unspecified)	52.9*	-1.0	-13.7	-4.0
COc1ccc(C(=O)c2ccc(Cl)c([N+](=O)[O-])c2)cc1	-0.1	66.7*	-0.6	-24.8
CCn1c(SCC(=O)N2CCc3ccccc32)nnc1-c1ccncc1	16.9	-2.5	-6.3	-4.4
Cc1ccc(-n2nnc3c(=O)n(Cc4cc(C)ccc4C)cnc32)cc1	51.6*	2.1	2.9	0.6
C[C@@H]1COc2cc(N3CCSCC3)ccc2S(=O)(=O)N1C	x	x	x	-6.5
Oc1ccccc1N=Nc1nc(-c2ccccc2)c(-c2ccccc2)[nH]1	10.4	66.8*	-1.8	-46.5
c1ccc(CNc2nc(NCc3cccs3)nc3ccsc23)cc1	x	x	x	19.1
Oc1c(C(Nc2nc3ccccc3s2)c2ccco2)ccc2cccnc12 (stereo unspecified)	-12.4	-3.7	-3.4	24.8*
CCCc1ccc(-c2cc(NC(=O)Cc3c(C)[nH]c4ccccc34)ccc2Nc2cccnc2)cc1	x	x	x	7.4
CCCC(=O)OCCNc1cc(Sc2nccn2C)c2nonc2c1[N+](=O)[O-]	10.4	93.5*	-1.2	-17.1
CCCCn1c(N)c(N(CC(C)C)C(=O)c2ccc(N3C(=O)c4ccccc4C3=O)cc2)c(=O)[nH]c1=O	x	-2.0	x	4.5
O=c1[nH]c(CN2CCN(C/C=C/c3ccccc3)CC2)nc2cc(Cl)ccc12	54.3*	7.6	-7.1	-4.9
CCc1ccc(C2C(C#N)=C(N)SC(N)=C2C#N)cc1	1.5	13.0	3.5	5.7
COC(=O)CSc1nc2ccccc2n1CC(=O)N(C(C)C)C(C)C	51.7*	-2.0	-8.1	8.7
Cc1ccc(-c2csc(C(O)c3ccc(F)c(F)c3)n2)cc1C (stereo unspecified)	x	x	x	3.8
CCCCCCCCN1C(=O)[C@H](CC(=O)NCCc2ccccc2OC)C[C@@]2(C(=O)OC)CC(C)(C)CC=C12	x	x	x	9.5
COc1ccc(S(=O)(=O)N2CCOC2CNC(=O)C(=O)NCCc2ccccc2OC)cc1C (stereo unspecified)	17.3	-30.4	-2.6	0.5
COc1ccc(-c2cc3nc(C)n(N)c(=O)c3s2)cc1	6.2	98.8*	-1.0	1.4
SMILES	DUSP3 inh	BJeLR viability	3CLpro inhibitor	PrPC TRFRET
COc1ccc(CCN2CC(C(=O)N(C)Cc3ccccc3OC)CCC2=O)cc1 (stereo unspecified)	52.7*	3.5	-5.6	4.0
COc1ccc(CNC(=O)C[C@H]2C[C@H](C(=O)N3CCCCC3)[C@@]3(C)c4[nH]c5cc(CCC(=O)N(C)C)ccc5c4CCN3C2=O)cc1OC	x	x	x	-2.2
CCc1ccc(CNC(=O)Cc2ccc(NC(=O)C3=C(C)OCCS3)cc2)cc1	51.3*	53.1*	-2.4	11.2
O=[N+]([O-])c1cc(S(=O)(=O)Nc2ccccc2)ccc1NCc1cccnc1	59.9*	8.2	-4.4	-20.1
C[C@H]1CN([C@@H](C)CO)C(=O)CCCn2nncc2CO[C@@H]1CN(C)C(=O)c1ccc2ccn(C)c2c1	x	x	x	-7.7
Cc1ccccc1OCC(=O)N/N=C/c1ccc([N+](=O)[O-])o1	51.9*	-2.7	-3.6	-27.8
Cc1nc2cc(-c3ccccc3)sc2c(=O)n1N	12.4	78.6*	2.8	-2.4
O=c1[nH]c(CN2CCN(c3ccccc3O)CC2)nc2scc(-c3ccccc3Cl)c12	17.6	3.7	1.0	7.4
Cc1noc2c1C(c1ccc(N(C)C)cc1)C1=C(CC(C)(C)CC1=O)N2 (stereo unspecified)	14.6	-4.6	-0.9	-2.4
O=C(CNC(=O)c1ccc(F)cc1)c1ccc(Cl)cc1	21.5	-0.9	2.4	9.5
